Assay results from PubChem BioAssay (NCATS).
Records with an inconclusive call do not appear. The source made the active and inactive calls. Calls follow the shape of the dose curve; as a rule, active = well fitted curve in either direction with a large enough effect (not every such curve was filed as active); inconclusive = small, poorly fitted or top-dose-only effect, or another doubt; inactive = flat fitted curve, though single readings scatter.

Experiment: AP1 Signaling Pathway (AID 357);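 also: ME-180 reporter cells stimulated with EGF at its EC50 level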
Conditions: ME-180 (cervical carcinoma) AP-1-bla reporter, EGF-induced, beta-lactamase ratio, 5 h; at 17.2 µM (top of the series) unless noted
Outline: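 Titration-series screen for positive or negative modulators of EC50 EGF-induced signaling in ME-180 cells carrying an AP-1-driven beta-lactamase reporter. After 5 hours at 37 degrees Celsius, CCF4 460nm/530nm emission ratio gave %Activity; AC50 values derived.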
% is scaled to controls: 0 for no effect and ±100 for the full control effect.

Activity change, negative = inhibition, inactive:
Clc1nc(-c2n[nH]nc2Cl)n[nH]1 14.2%
COc1ccc(C(O)C(CN2CCOCC2)c2ccccc2)cc1 (stereo unspecified) -1.55%
CN(C)/C=C1\N=C(c2ccc(Cl)cc2Cl)OC1=O -19.5%
N#Cc1nc(COc2ccc(Br)cc2)oc1NCCN1CCOCC1 -17.9%
CCOC(=O)C(C)Oc1nc(Oc2ccccc2)nc(N(C)C)n1 (stereo unspecified) -9.94%
CC(C)(C)C1=Nn2c(nnc2C2CCCCC2)SC1 -2.23%
COc1ccc(/C(O)=C2/C(=O)C(=O)N(CCN3CCOCC3)C2c2cccnc2)cc1OC (stereo unspecified) -2.7%
CCOC(=O)C1=C(C)NC(=O)NC1c1ccc2c(c1)OCO2 (stereo unspecified) -4.59%
COC(=O)CC(=O)Cc1nc(N)nc(Nc2ccc(C)c(C)c2)n1 9.64%
Cc1ccc(CC2CC(=O)N(c3ccc4c(c3)OCCO4)C2=O)cc1 (stereo unspecified) -5.59%
CN/C(=C/[N+](=O)[O-])NCCSCc1ccc(CN(C)C)o1 -15.4%
CCNc1nc(NC(C)C)nc(N(C#N)C(C)C(=O)N(C)C)n1 (stereo unspecified) -3.35%
S=c1[nH]nc(-c2ccccc2)n1Cc1ccccc1 -4.69%
CCOC(=O)c1c(C)n(C)c2ccc(OC)c(NC(=O)CN3CCCCC3)c12 -11.4%
COc1ccc(CCNC(=O)c2ccc(=O)[nH]n2)cc1OC -1.15%
COc1ccc(OC)c(C2/C(=C(\O)c3ccc(OC)c(Cl)c3)C(=O)C(=O)N2CCN(C)C)c1 (stereo unspecified) 10.2%
